Pol eta inh: blocks human DNA polymerase eta activity; Q9Y253; recombinant Pol eta, fluorescent DNA replication assay; Potency, µM (titrated, usually from 114 µM), for inactives: at the highest dose activity change, negative = inhibition, most hits filed as inhibitors; 1.2% of 390,000 active; further: potency means the concentration at half of the fitted maximal effect; on the % scale 0 is the no-effect control and ±100 the full control effect
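Pol eta (10 nM) was preincubated with compounds for 15 min at room temperature, after which fluorescent replication substrate (50 nM final) was added to start the reaction. Fluorescence was read kinetically at 0 and 10 min.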
PI5P4Ka inh: blocks human PI5P4K alpha kinase activity; 1.2% of 330,000 active; max response, %; PI5P4Kalpha enzyme, ADP-Glo luminescence, 60 min; active compounds read low; P48426; active means max response of -50% or lower; inconclusive means between -30% and -50%; inactive means -30% or higher; further: value at the top dose of about 77 µM; on the % scale 0 is the no-effect control and ±100 the full control effect
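Human PI5P4Kalpha with substrate in 0.038 M HEPES pH 7.4, 0.28 mM EGTA, 0.1% CHAPS, 5% DMSO; reaction started with 5 microM ATP (final), 60 min at room temperature. ADP formed read by ADP-Glo luminescence.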
Pol kappa inh: inhibitors of human DNA polymerase kappa. Q9UBT6. purified Pol kappa, fluorescent DNA synthesis assay, 10 min. Potency, µM (highest dose often 107 µM), for inactives: at the top dose activity, negative = inhibition, actives largely listed as inhibitors. 0.53% of 400,000 active. AID 588579; further: potency means the concentration at half of the fitted maximal effect; on the % scale 0 is the no-effect control and ±100 the full control effect
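10 nM Pol kappa preincubated 15 min at room temperature with compounds, then reaction started with substrate at 50 nM final. Fluorescence read kinetically at 0 and 10 min; buffer-only wells served as negative control.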
PI4K2A inh: PI4K2A (human) kinase inhibition. AID 1346378. Q9BTU6. activity change, negative = inhibition, % at 76.9 µM. purified PI4K2A, ADP-Glo luminescence, 1 h; active compounds read low. 0.13% of 420,000 active; in the data active means activity change below about -50%; inconclusive means mostly about -30% to -49%;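 further: -100% = wells without enzyme as full effect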
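Compounds are screened against recombinant PI4K2A using PI as substrate and ATP, the latter dispensed at 300 microM. Reactions run one hour at ambient temperature before ADP-Glo detection; full inhibition defined by wells lacking enzyme.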
POLI inh: inhibitors of human DNA polymerase iota; Potency, µM (top dose mostly 115 µM), inactives show top-dose activity, negative = inhibition, usual class: inhibitors; 1% of 390,000 active; Pol iota fluorescent replication assay, 10 min; AID 588590; further: potency means the concentration at half of the fitted maximal effect
Target sequence (Q9UNA4 whole entry, looked up): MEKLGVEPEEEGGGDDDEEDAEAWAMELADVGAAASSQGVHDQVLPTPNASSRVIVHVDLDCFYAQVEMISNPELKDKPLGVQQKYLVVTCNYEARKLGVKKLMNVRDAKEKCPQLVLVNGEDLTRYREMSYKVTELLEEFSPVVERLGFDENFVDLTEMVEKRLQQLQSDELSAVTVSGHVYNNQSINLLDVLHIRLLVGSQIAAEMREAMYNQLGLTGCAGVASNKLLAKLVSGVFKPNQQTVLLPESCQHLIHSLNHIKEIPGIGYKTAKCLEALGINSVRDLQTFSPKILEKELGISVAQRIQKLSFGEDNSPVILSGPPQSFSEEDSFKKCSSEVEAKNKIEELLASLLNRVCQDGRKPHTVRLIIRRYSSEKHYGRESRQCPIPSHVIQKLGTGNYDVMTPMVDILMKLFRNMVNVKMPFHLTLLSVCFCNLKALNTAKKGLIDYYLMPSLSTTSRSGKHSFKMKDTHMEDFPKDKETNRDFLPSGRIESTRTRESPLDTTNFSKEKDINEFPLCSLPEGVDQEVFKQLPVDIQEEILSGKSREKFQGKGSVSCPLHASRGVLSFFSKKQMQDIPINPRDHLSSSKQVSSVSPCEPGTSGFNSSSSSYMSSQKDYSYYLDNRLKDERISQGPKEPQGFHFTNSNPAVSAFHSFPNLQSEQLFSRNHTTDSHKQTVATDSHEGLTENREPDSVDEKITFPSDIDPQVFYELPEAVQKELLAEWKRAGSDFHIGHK
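Fluorescent replication assay read twice, at 0 min and 10 min after adding 50 nM (final) substrate. Enzyme (10 nM) and compounds were first incubated 15 min at room temperature; enzyme-free buffer wells were negative controls.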
Pol beta inh: inhibitors of human DNA polymerase beta; AID 485314; Pol beta primer extension/strand displacement, fluorescence kinetic; 1.3% of 340,000 active; Potency, µM (titrated, usually from 114 µM), inactives show at the top dose activity change, negative = inhibition, most hits filed as inhibitors; P06746; further: potency means the concentration at half of the fitted maximal effect; on the % scale 0 is the no-effect control and ±100 the full control effect
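10 nM enzyme + cpd, 15 min RT; start with substrate 50 nM final; read 0 min and after 10 min RT. Corrected, normalized data; 4-parameter Hill curve fit.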
ADP-Glo interf: interferes with ADP-Glo detection without enzyme present. Potency, µM (top dose mostly 76.9 µM), inactives show at the top dose activity change, negative = inhibition, most hits filed as inhibitors. AID 743285. 1,100 tested, under 10 active. ADP-Glo detection counter-screen, luciferase luminescence, no enzyme. shares compounds with PI5P4Ka inh
Active calls of the source: *; ? = inconclusive; · = not tested or not shown; [ ] = another dose, or the depositor's remark. Most compounds without a hit are left out; they make up all but 2.8% or so of the library. Unless noted, the call rests on the fitted dose curve; in most records, active means well fitted curve in the direction sought with a large enough effect; inconclusive means small, poorly fitted or top-dose-only effect, or another doubt; inactive means no such curve, though single readings can be large; an effect the other way counts as inactive or inconclusive.

SMILES	Pol eta inh	PI5P4Ka inh	Pol kappa inh	PI4K2A inh	POLI inh	Pol beta inh	ADP-Glo interf
O=C(NCC1CCCCC1)c1cccc([N+](=O)[O-])c1	-14.0%	-62.2*	-1.5%	7.5	48.0%	41.0%	0.8%
O=C(NCc1ccccc1)C(c1ccc(-c2ccccc2)cc1)n1c(=O)c(-c2ccco2)nc2ccccc21 (stereo not drawn)	·	-73.0*	·	-20.8	·	·	-6.8%
COc1cc(C(=O)Nc2ccccc2OCc2cc(=O)n3cc(C)sc3n2)cc(OC)c1OC	-7.3%	·	-0.5%	-3.7	33.6%	25.3%	·
C#CC(C)OCC1CNC(=S)O1 (stereo not drawn)	4.6%	-0.3	·	-8.6	·	·	·
O=C(CC1(O)C(=O)N(CCc2ccccc2)c2ccccc21)c1ccco1 (stereo not drawn)	?	-17.2	-7.9%	9.8	-12.4%	9.0%	·
COc1ccc(-c2nnn(CC(=O)N(CC(=O)NC3CCCC3)c3ccccc3)n2)cc1OC	-7.1%	-51.3*	-18.3%	-6.0	5.2%	-21.5%	4.9%
O=C(CSc1n[nH]c(-c2cccnc2)n1)OC1CCCCC1	-12.5%	-66.0*	-8.8%	1.5	85.6%	-14.9%	-8.1%
CC(Nc1nc2ncn(Cc3ccccc3)c2c(=O)[nH]1)C(=O)O (stereo not drawn)	-7.1%	-54.5*	-1.0%	-0.7	21.0%	44.4%	-8.9%
Cc1nc2cnc(N3CCOCC3)nc2n(Cc2cccs2)c1=O	·	·	-9.0%[60.1 µM]	·	·	·	·
N#Cc1cccc(-c2cncnc2NCc2cccs2)c1	·	·	4.8%[60.1 µM]	·	·	·	·
COc1ccccc1C(=O)Nc1cccc(OCc2cc(=O)n3c4c(sc3n2)CCCC4)c1	-3.1%	·	-11.6%	2.5	11.9%	24.4%	·
Cc1ccc2nc3c(cc2c1)c(C)nn3-c1ccccc1	-18.2%	19.9	18.9%	0.4	8.3%	20.3%	·
CSc1nc(N)c2ncn([C@@H]3O[C@H](COP(=O)(O)OP(=O)(O)OP(=O)(O)O)[C@H](O)[C@H]3O)c2n1	0.1%[57.1 µM]	·	·	·	-13.8%[58.9 µM]	-5.0%[57.1 µM]	·
CN(C)c1cccc(C(=O)NNC(=O)NC2CCCCC2)c1	-10.9%	3.9	-3.0%	0.0	-9.4%	0.6%[57.1 µM]	·
COc1ccc(OCC2c3cc(OC)c(OC)cc3CCN2C(=O)COc2ccc(Cl)cc2Cl)cc1 (stereo not drawn)	-18.9%	·	-7.3%[60.1 µM]	0.7	29.2%	-1.9%	·
O=C(Oc1ccc(N(Cc2cccs2)C2=NS(=O)(=O)c3ccccc32)cc1)c1ccco1	-12.6%	0.6	1.5%	-0.4	22.6%	-20.6%	·
Cc1ccc(-c2nnc(Nc3ccc(Br)cc3)c3ccccc23)cc1S(=O)(=O)N1CCCCC1	-6.2%	·	-8.7%	-1.0	-3.0%	-0.8%	·
CCc1ccc(-n2nc(C)c3c(C(=O)Nc4cc(C)c(Cl)cc4OC)cc(C)nc32)cc1	-16.8%	·	1.9%	0.8	17.5%	1.9%	·
CS(=O)(=O)Nc1ccc(C2=NN(C(=O)c3ccco3)C(c3ccc(F)cc3)C2)cc1 (stereo not drawn)	-12.0%	-55.9*	-5.1%	-8.1	-29.5%	-7.9%	-4.8%
O=C(NCc1ccc(F)cc1)C1CCN(c2cnccn2)CC1	1.2%	-53.5*	-10.4%	-0.5	53.4%	58.8%	0.7%
COc1ccccc1Cc1c(-c2ccco2)nc2c(C)cc(Br)cn12	·	-78.3*	·	?	·	·	-4.0%
CCCc1cc(-c2n[nH]c(C)c2-c2ccc(C(=O)OCC)o2)c(O)cc1O	-15.1%	·	-6.2%	-2.0	22.6%	?	·
CCc1oc2ccccc2c1C(=O)c1cc(I)c(O)c(I)c1	·	·	?	-1.9	·	·	·
Cc1ccc(-c2csc3nc4cc(C(N)=O)ccc4c(=O)n23)cc1	-19.8%	-51.2*	-25.4%	-21.1	?	?	-5.2%
CC(C)c1nn2c(=O)cc(COC(=O)c3ccc(NC(=O)CCc4ccccc4)cc3)nc2s1	-21.1%	·	-4.5%[60.1 µM]	7.5	24.1%	0.0%	·
SMILES	Pol eta inh	PI5P4Ka inh	Pol kappa inh	PI4K2A inh	POLI inh	Pol beta inh	ADP-Glo interf
O=C(O)c1ccc2c(=O)[nH]c(CCl)nc2c1	10.4%	-59.1*	-18.1%	-6.5	90.3%	1.0%	2.8%
Cc1cc(NC(=O)CCCn2cc([N+](=O)[O-])cn2)n(Cc2ccc(F)cc2)n1	?	-68.5*	?	-3.0	79.4µM*	24.6%	-11.7%
N#Cc1cccc(NC(=O)N2CCCC3(CCN(S(=O)(=O)c4ccccc4)CC3)C2)c1	·	·	0.6%[60.1 µM]	·	·	·	·
NC(=O)c1ccsc1NC(=O)COC(=O)CNC(=O)c1ccc(F)cc1	?	-51.3*	?	13.6	?	·	1.7%
CCc1cccc(NC(=O)Cn2c(=O)n(CCC(=O)NCc3ccccc3Cl)c(=O)c3sccc32)c1	·	·	-6.3%	-0.8	20.0%	-1.1%	·
COc1ccc(N(C(=O)c2ccccc2)S(=O)(=O)c2cccs2)cc1	-4.7%	-60.1*	-5.7%	1.9	37.3%	19.3%	3.6%
COc1cccc(-c2cc(C(F)(F)F)n3ncc(C(=O)OC(C)C)c3n2)c1	-6.8%	·	-15.5%	-1.5	-7.9%	36.1%	·
COc1cccc(CNC(=O)CCn2c(=O)c3cccn3c3cccnc32)c1OC	-12.5%	·	-15.5%	-2.6	16.0%	-1.8%	·
COC(=O)C1CN(Cc2cn(CCOC(C)=O)nn2)CCS(=O)(=O)N1Cc1ccccc1 (stereo not drawn)	·	·	·	-6.8	·	·	·
S=C(NCCCc1cnc[nH]1)NCCCN(Cc1ccc(Cl)cc1)c1ncc(Br)cn1	·	·	-17.1%	·	?	·	·
CC(=O)Nc1cccc(-c2ccnc3c2CC(C(=O)NCc2ccco2)O3)c1 (stereo not drawn)	·	-50.1*	·	-1.3	·	·	4.9%
CC1(OC(=O)CCc2ccccc2)C(=O)C=C2C=C(c3ccc(C#N)cc3)N(Cc3ccco3)C=C2C1=O (stereo not drawn)	?	-52.8*	-27.2%	-18.2	?	-4.8%	3.2%
O=C(Nc1nc(-c2ccco2)c(-c2ccco2)s1)c1ccc(F)cc1F	?	-64.0*	50.1µM*	?	?	·	-8.9%
COc1ccc(-n2cc(C(=O)NCc3ccccc3Cl)c3ccccc3c2=O)cc1	4.1%	·	3.3%	-6.0	0.1%	-18.3%	·
COc1ccc(OCC(=O)NCc2nc(-c3ccccc3)no2)cc1	?	-57.6*	-0.8%	2.1	42.5%	·	3.3%
